Screening data (PubChem)
Tb PYK inh: inhibitors of Trypanosoma brucei pyruvate kinase; TbPYK enzyme, Kinase-Glo Plus ATP luminescence, 45 min; Potency, µM (series often up to 76.8 µM), for the others: top-dose activity, negative = inhibition, usual class: inhibitors; 410,000 tested, 0.12% active; also: potency is read from the fitted curve at half-maximal effect; nearly all actives have a fitted effect of over 50% in size
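In this concentration-response screen, enzyme-free wells defined baseline while DMSO plates tracked drift. Each reaction combined TbPYK, substrate, compound and 130 uM ADP for 45 min at room temperature. Kinase-Glo Plus luminescence gave the signal.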
FMDV inh: antivirals against foot and mouth disease virus. AID 1159524. Potency, µM (doses to about 57.9 µM), for the others: top-dose activity change, negative = inhibition, hits mostly inhibitors. FMDV antiviral cell-based qHTS. 410,000 tested, 1.2% active; calls by dose curve; tested in HEK293T cells; also: read-out not given here; potency is read from the fitted curve at half-maximal effect; nearly all actives have a fitted effect of over 45% in size
Sm TGR inh: S. mansoni TGR enzyme inhibition; Q962Y6; purified TGR, DTNB reduction, TNB absorbance 405 nm; Potency, µM (doses to about 114 µM), for the others: top-dose activity change, negative = inhibition, usual class: inhibitors; 360,000 tested, 3% active; AID 485364; also: potency is read from the fitted curve at half-maximal effect; nearly all actives have a fitted effect of over 60% in size
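First, TGR (20 nM dispensed) and NADPH were mixed with compound. Second, a 15 min room-temperature incubation followed. Third, further NADPH and then DTNB were added to start the reaction. Finally, TNB absorbance was monitored kinetically.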
HCMV antiviral: inhibitors of human cytomegalovirus | HFF cells, HCMV-luciferase reporter, 72 h; stronger effect = lower value | activity change, negative = inhibition, % at 57.5 µM | 410,000 tested, 4.5% active | AID 1259415; in the data active = activity change below about -60%; inconclusive = no clear call, values can overlap the other calls; inactive = above about -39%
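HFF cells seeded 16 h at 37C, treated with compounds, infected with luciferase-reporter HCMV at MOI 1 PFU/cell; luciferase read at 72 h post infection, normalized to buffer-only and Salinomycin controls.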
FBPA Giardia inh: blocks Giardia fructose-bisphosphate aldolase activity; A8B2U2; purified Giardia FBPA; Potency, µM (top dose mostly 59.6 µM), for inactives: at the top dose activity, negative = inhibition, most hits filed as inhibitors; 290,000 tested, 0.71% active; AID 2451; also: potency is read from the fitted curve at half-maximal effect; nearly all actives have a fitted effect of over 55% in size
Target sequence (A8B2U2 whole entry, looked up): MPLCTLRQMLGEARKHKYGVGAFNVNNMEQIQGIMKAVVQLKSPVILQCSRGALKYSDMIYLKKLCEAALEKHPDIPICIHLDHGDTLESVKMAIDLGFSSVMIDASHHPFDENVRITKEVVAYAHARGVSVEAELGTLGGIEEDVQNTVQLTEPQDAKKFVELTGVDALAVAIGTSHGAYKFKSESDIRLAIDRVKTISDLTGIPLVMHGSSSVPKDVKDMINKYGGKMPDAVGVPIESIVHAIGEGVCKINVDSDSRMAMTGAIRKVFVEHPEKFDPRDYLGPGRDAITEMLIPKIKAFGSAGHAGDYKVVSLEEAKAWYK
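40 nM FBPA preincubated 10 min at RT with compound (up to 57.5 uM final), then substrate plus GAPDH/TPI/NAD/arsenate coupling and diaphorase/resazurin added. Fluorescence read after 20 min at RT, 525/598 nm.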
RE007 growth inh: less growth of the S. pombe RE007 Vpr strain | S. pombe RE007 Vpr strain, BacTiter-Glo ATP luminescence, 24 h | Potency, µM (doses to about 92.2 µM), inactives show top-dose activity change, negative = less growth, actives largely listed as inhibitors | 360,000 tested, 0.21% active | AID 651644; active = well fitted falling curve with a large enough effect; inconclusive = small, poorly fitted or top-dose-only effect; inactive = no such curve, though single readings can be large or run the other way; also: potency is read from the fitted curve at half-maximal effect; nearly all actives have a fitted effect of over 50% in size
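Fission yeast strain RE007, carrying one chromosomally integrated HIV-1 vpr copy, was seeded at OD 0.01 in PMG+AL medium with 23 nL pinned compound. After 24 h at 30 °C and 99% humidity, viability was read by BacTiter-Glo luminescence.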
An asterisk follows results filed as active; u = inconclusive; x = no result given. A selection: hits, their analogues and other compounds. The true share with any hit is near 7.7%. Unless noted, calls follow the shape of the dose curve; as a rule, active = well fitted curve in the direction sought with a large enough effect; inconclusive = small, poorly fitted or top-dose-only effect, or another doubt; inactive = no such curve, though single readings can be large; an effect the other way counts as inactive or inconclusive. % is scaled to controls: 0 for no effect and ±100 for the full control effect.

SMILES | Tb PYK inh | FMDV inh | Sm TGR inh | HCMV antiviral | FBPA Giardia inh | RE007 growth inh
CCOc1ccc(-n2cc(C(=O)Nc3ccccc3OCC)c3cc(OC)c(OC)cc3c2=O)cc1 | 2% | -8% | -2% | -3 | x | x
Cc1ccc(Cl)cc1NC(=O)Cn1c(=O)n(CCCS(=O)(=O)C2CCCCC2)c(=O)c2ccccc21 | 7% | -14% | -6% | -27 | x | x
COc1ccc(Cl)cc1NC(=O)Nc1cnccn1 | 4% | -16% | 2% | -85* | 5% | -3%
C[N+](C)(C)CCC(=O)c1cccc2ccccc12 | x | -20% | x | x | 17% | x
COc1ccc(-c2nc3ccc([N+](=O)[O-])cc3o2)cc1 | -17% | 20% | -2% | -92* | 5% | -9%
COc1cccc(CNC(=O)C2CCN(S(=O)(=O)c3ccc4c(c3)CCCN4C(C)=O)CC2)c1 | 1% | -15% | 2% | 13 | x | x
CCCCN(CC)C(=O)CSc1nc2c(sc3ccccc32)c(=O)n1CCc1ccccc1 | 4% | -18% | 49% | 20 | x | x
O=C(c1cccc(F)c1)N1CCC2(CC1)CN(c1ccccc1)C2 | 6% | u | x | x | -1% | x
CC(=O)c1cccc(NC(=O)c2ccc3c(=O)n4c(nc3c2)CCCCC4)c1 | -1% | 2% | -2% | u | -4% | 2%
COc1ccccc1/C=N/Nc1nncc2ccccc12 | -8% | 33% | 2% | 35 | -10% | -8%
O=C(NC(=S)Nc1ccc(S(=O)(=O)Nc2nccs2)cc1)c1cccnc1 | -4% | 86% | 13µM* | -24 | -21% | -23%
Clc1ccc(-n2ncc3c(N4CCCC4)ncnc32)cc1 | 2% | 10µM* | -30% | -66* | 0% | 2%
Cc1ccc(C2=CC(=O)N(CCC(N)=O)C2)cc1 | x | x | x | 49 | x | x
N#CC1=C2N=C(N)c3ccccc3N2C2=C(C(=O)CCC2)C1c1cccc(Cl)c1 (stereo unspecified) | -1% | -3% | -11% | -70* | -10% | 1%
COc1cccc(OC)c1C(=O)OCC(=O)N1CCC(Cc2ccccc2)CC1 | 17% | -6% | x | -99* | x | -22%
CC(=O)Nc1nonc1-c1nnc(SCc2ccccc2C)n1C | 3% | -18% | 2% | 5 | x | x
CCc1ccc(-n2c(C)cc(/C=N/NC(=O)OC)c2C)cc1 | -16% | 9% | -17% | -84* | -9% | -6%
COc1ccc(-c2nn(-c3ccccc3F)cc2CNCCn2nc(C)cc2C)cc1 | -4% | u | 26% | -73* | 1% | -10%
CC(=O)OCC1OC(n2cc(F)c(=O)[nH]c2=O)C(OC(C)=O)C1OC(C)=O (stereo unspecified) | 1% | -3% | x | -17 | x | 12%
COC(=O)c1cccc(N2C(=O)C[C@](Sc3ccc(OC)cc3)(C(=O)N3CCCC3)[C@H]2c2ccc(OC)cc2)c1 | x | x | x | -14 | x | x
O=C(Nc1sc2c(c1C(=O)O)CCCC2)c1ccc(F)cc1 | 10% | 17% | -20% | 19 | u | u
CC(=O)ON=C1C=CC(=C(C#N)c2ccccc2)C=C1 | u | u | x | -101* | x | 4µM*
OCc1ccccc1OCc1ccccc1 | x | x | x | -9 | x | x
COc1ccc(-n2c(-c3ccc(F)cc3)cn3c4c(=O)n(C)c(=O)n(C)c4nc23)cc1 | -5% | 54% | 4% | 25 | x | x
CCOC(=O)C1CCN(Cc2c(O)ccc3ccccc23)CC1 | 2% | 20% | 3.5µM* | 38 | 1% | 5%
SMILES | Tb PYK inh | FMDV inh | Sm TGR inh | HCMV antiviral | FBPA Giardia inh | RE007 growth inh
Cc1cc(/C=c2/sc3nc4ccccc4n3c2=O)c(C)n1-c1ccccn1 | -20% | 0.032µM* | -6% | -101* | -7% | 6%
S=C(Nc1ccccn1)Nc1ccccc1Cl | 1% | 41% | u | -83* | -20% | -3%
Cc1ccc(NC(=S)Nc2cccc(-c3n[nH]c(=S)o3)c2)cc1 | -9% | 28% | 13µM* | -34 | 6% | 11%
Cc1ccc2c(c1)c1ncnc(N3CCOCC3)c1n2C | 5% | -18% | 6% | 47 | 4% | -12%
CC(=O)Nc1ccc(NC(=O)c2cccc(S(=O)(=O)N3CCCCCC3)c2)cc1 | -3% | -15% | x | 2 | x | -12%
CCc1ccc(S(=O)(=O)c2cn(C)c3ccc(C)cc3c2=O)cc1 | 0% | 49% | 4% | 12 | x | x
CC1=CC(=C2C(=O)c3ccccc3C2=O)C=C(C)N1Cc1ccco1 | -10% | 11% | 40µM* | 78 | -14% | -13%
CCNc1ncc2nc(-c3ccc(F)cc3)c(=O)n(C[C@H]3CCCO3)c2n1 | x | -12% | x | x | 0% | x
Cc1cc2[nH]c3c(c[n+](C)c4ccccc34)c2cc1C | -11% | -5% | 4% | -98* | -19% | -10%
N#CC1(C#N)CC(C=O)=C(N)C1(C#N)CC(=O)C12CC3CC(CC(C3)C1)C2 (stereo unspecified) | -19% | 22µM* | 40µM* | -2 | -3% | -2%
OC(c1ccc(F)c(F)c1)c1ncc(-c2ccc(Cl)cc2)[nH]1 (stereo unspecified) | -3% | 8% | x | -64* | x | -10%
O=C(O)/C=C/C(=O)c1ccc2c(c1)NC(=O)CO2 | u | -14% | 1µM* | -18 | 4% | -4%
O=C(Nc1ccncc1)Nc1cccc(C(F)(F)F)c1 | -3% | -1% | -3% | -80* | 8% | -1%
COc1cccc(-c2cc(C(=O)N3CC4(C)CC3CC(C)(C)C4)no2)c1 (stereo unspecified) | -2% | 30% | -15% | 33 | 4% | 3%
O=C(CN1CCN(c2ncccn2)CC1)N1CCCc2c1c(=O)oc1ccc(O)cc21 | -8% | 2% | u | -18 | 2% | 8%
CC(OC(=O)/C=C/c1cccs1)C(=O)NC1CCCCC1C (stereo unspecified) | 0% | -27% | u | -10 | x | -9%
Cn1c(N)c(C(C[N+](=O)[O-])c2c(F)cccc2Cl)c(=O)n(C)c1=O (stereo unspecified) | 3% | -14% | -14% | u | 8% | u
CCOc1ccccc1NC(=O)c1cc2c(=O)n(Cc3cccnc3)ccc2nc1C | 0% | -1% | -1% | 2 | x | x
Cc1cc(C)c(O)c(-c2cc(C(=O)Nc3ccc(S(=O)(=O)N4CCOCC4)cc3)[nH]n2)c1 | 0% | u | -13% | -76* | 0% | 2%
